Measurements taken from the supplement of paper PMC12494721.
Counter-ions that a name gives are not always drawn.

tested on: Ruminococcus gnavus DSM 108212; experiment: fold change of 2-Phenylethylamine concentration vs plate DMSO controls (fold change (ratio)); higher = more amine produced, active = hit call of the paper (significant change in both replicates, either direction); conditions: incubation time: 27 h, anaerobic, 37 °C;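 for the amine columns active = adjusted P below 0.05 in both replicates with a change the same way and a mean fold change under 0.8 or over 1.25; inactive = the rest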
Summary of the method: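 Amines were quantified by LC–triple-quadrupole MS in dynamic MRM mode against external calibration curves, with drift correction within each batch. The samples were whole anaerobic mGAM cultures of four gut bacterial strains, grown for 27 h at 37 °C in 80 µL wells and extracted with cold acetonitrile/methanol with 0.1% formic acid, then centrifuged. Values are reported as fold change over DMSO controls on the same plate. The mean of 2 biological replicates is given.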

Fold change of 2-Phenylethylamine concentration, inactive:
CCNC(=O)CCC/C=C\C[C@@H]1[C@@H](/C=C/[C@@H](O)CCc2ccccc2)[C@H](O)C[C@@H]1O [Bimatoprost] (20 µM) 0.919
CN(Cc1ccc(C(C)(C)C)cc1)Cc1cccc2ccccc12 [Butenafine hydrochloride] (20 µM) 1.03
CN1CCC(OC(c2ccccc2)c2ccccc2)CC1 [Diphenylpyraline hydrochloride] (20 µM) 1.05
c1ccc2cc3c(ccc4ccccc43)cc2c1 [Benz[a]anthracene] (20 µM) 1.3
CC1=C(C(=O)O)N2C(=O)[C@@H](NC(=O)[C@H](N)c3ccccc3)[C@H]2SC1 [Cephalexin monohydrate] (20 µM) 1.15
CNc1ncnc2c1ncn2[C@@H]1O[C@H](CO)[C@@H](O)[C@H]1O [N6-methyladenosine] (20 µM) 1.01
Cn1nnc2c(C(N)=O)ncn2c1=O [Temozolomide] (20 µM) 1.01
CN[C@@H]1[C@H](O[C@H]2[C@H](O[C@H]3[C@H](O)[C@@H](O)[C@H](N=C(N)N)[C@@H](O)[C@@H]3N=C(N)N)O[C@@H](C)[C@]2(O)C=O)O[C@@H](CO)[C@H](O)[C@H]1O [Streptomycin sulfate] (20 µM) 0.994
CC(C)Oc1ccc2c(=O)c(-c3ccccc3)coc2c1 [Ipriflavone] (20 µM) 1.02
CC[C@@H]1C(=O)OC[C@@H]1Cc1cncn1C [Pilocarpine nitrate] (20 µM) 0.965
COC(=O)[C@@H]1[C@H]2C[C@H]3c4[nH]c5ccccc5c4CCN3C[C@@H]2CC[C@@H]1O [Yohimbine hydrochloride] (20 µM) 1.01
CC(=O)N1CCN(c2ccc(OCC3COC(Cn4ccnc4)(c4ccc(Cl)cc4Cl)O3)cc2)CC1 (configuration not stated) [Ketoconazole] (20 µM) 0.937
CN1C(C(=O)Nc2ccccn2)=C(O)c2ccccc2S1(=O)=O [Piroxicam] (20 µM) 0.999
NS(=O)(=O)c1cc2c(cc1Cl)NC(Cc1ccccc1)NS2(=O)=O (configuration not stated) [Benzylhydrochlorothiazide] (20 µM) 1.07
Cc1cc2c(cc1S(N)(=O)=O)S(=O)(=O)CCC2 [Meticrane] (20 µM) 1
OC[C@@H](O)[C@@H](O)[C@@H](O)[C@@H](O)CO [Allitol] (50 µM) 0.932
Cc1c(N(C)C)c(=O)n(-c2ccccc2)n1C [Amidopyrine] (20 µM) 1.19
